TDP1 inh = qHTS Assay for Inhibitors of Tyrosyl-DNA Phosphodiesterase (TDP1); Tyrosyl-DNA phosphodiesterase 1 (Homo sapiens), Q9NUW8; recombinant TDP1, AlphaScreen DNA substrate cleavage; Potency, µM (highest dose often 130 µM), inactives show at the top dose activity change, negative = inhibition, actives largely listed as inhibitors; 350,000 tested, 0.28% active; AID 485290, 2010; note: % is set by controls: 0 for no effect and ±100 for the full control effect; nearly all actives have a fitted effect of over 40% in size
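E. coli-derived human Tdp1, 1 nM final. Cpd preinc 15 min RT; substrate 15 nM final, 5 min RT; AS bead mix 10 ug/ml final, 10 min RT. Signal loss = tyrosine-FITC cleavage. No-enzyme wells = max signal.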
BAZ2B inh = qHTS Assay for Inhibitors of BAZ2B. Bromodomain adjacent to zinc finger domain protein 2B (Homo sapiens), Q9UIF8. AlphaScreen BAZ2B-H3K14Ac peptide displacement. Potency, µM (titrated, usually from 114 µM), without a hit: at the highest dose activity change, negative = inhibition, hits mostly inhibitors. 360,000 tested, 4.4% active. AID 504333, 2011; note: % is set by controls: 0 for no effect and ±100 for the full control effect; nearly all actives have a fitted effect of over 60% in size
Target sequence (Q9UIF8 whole entry, looked up, the tested form may be a part): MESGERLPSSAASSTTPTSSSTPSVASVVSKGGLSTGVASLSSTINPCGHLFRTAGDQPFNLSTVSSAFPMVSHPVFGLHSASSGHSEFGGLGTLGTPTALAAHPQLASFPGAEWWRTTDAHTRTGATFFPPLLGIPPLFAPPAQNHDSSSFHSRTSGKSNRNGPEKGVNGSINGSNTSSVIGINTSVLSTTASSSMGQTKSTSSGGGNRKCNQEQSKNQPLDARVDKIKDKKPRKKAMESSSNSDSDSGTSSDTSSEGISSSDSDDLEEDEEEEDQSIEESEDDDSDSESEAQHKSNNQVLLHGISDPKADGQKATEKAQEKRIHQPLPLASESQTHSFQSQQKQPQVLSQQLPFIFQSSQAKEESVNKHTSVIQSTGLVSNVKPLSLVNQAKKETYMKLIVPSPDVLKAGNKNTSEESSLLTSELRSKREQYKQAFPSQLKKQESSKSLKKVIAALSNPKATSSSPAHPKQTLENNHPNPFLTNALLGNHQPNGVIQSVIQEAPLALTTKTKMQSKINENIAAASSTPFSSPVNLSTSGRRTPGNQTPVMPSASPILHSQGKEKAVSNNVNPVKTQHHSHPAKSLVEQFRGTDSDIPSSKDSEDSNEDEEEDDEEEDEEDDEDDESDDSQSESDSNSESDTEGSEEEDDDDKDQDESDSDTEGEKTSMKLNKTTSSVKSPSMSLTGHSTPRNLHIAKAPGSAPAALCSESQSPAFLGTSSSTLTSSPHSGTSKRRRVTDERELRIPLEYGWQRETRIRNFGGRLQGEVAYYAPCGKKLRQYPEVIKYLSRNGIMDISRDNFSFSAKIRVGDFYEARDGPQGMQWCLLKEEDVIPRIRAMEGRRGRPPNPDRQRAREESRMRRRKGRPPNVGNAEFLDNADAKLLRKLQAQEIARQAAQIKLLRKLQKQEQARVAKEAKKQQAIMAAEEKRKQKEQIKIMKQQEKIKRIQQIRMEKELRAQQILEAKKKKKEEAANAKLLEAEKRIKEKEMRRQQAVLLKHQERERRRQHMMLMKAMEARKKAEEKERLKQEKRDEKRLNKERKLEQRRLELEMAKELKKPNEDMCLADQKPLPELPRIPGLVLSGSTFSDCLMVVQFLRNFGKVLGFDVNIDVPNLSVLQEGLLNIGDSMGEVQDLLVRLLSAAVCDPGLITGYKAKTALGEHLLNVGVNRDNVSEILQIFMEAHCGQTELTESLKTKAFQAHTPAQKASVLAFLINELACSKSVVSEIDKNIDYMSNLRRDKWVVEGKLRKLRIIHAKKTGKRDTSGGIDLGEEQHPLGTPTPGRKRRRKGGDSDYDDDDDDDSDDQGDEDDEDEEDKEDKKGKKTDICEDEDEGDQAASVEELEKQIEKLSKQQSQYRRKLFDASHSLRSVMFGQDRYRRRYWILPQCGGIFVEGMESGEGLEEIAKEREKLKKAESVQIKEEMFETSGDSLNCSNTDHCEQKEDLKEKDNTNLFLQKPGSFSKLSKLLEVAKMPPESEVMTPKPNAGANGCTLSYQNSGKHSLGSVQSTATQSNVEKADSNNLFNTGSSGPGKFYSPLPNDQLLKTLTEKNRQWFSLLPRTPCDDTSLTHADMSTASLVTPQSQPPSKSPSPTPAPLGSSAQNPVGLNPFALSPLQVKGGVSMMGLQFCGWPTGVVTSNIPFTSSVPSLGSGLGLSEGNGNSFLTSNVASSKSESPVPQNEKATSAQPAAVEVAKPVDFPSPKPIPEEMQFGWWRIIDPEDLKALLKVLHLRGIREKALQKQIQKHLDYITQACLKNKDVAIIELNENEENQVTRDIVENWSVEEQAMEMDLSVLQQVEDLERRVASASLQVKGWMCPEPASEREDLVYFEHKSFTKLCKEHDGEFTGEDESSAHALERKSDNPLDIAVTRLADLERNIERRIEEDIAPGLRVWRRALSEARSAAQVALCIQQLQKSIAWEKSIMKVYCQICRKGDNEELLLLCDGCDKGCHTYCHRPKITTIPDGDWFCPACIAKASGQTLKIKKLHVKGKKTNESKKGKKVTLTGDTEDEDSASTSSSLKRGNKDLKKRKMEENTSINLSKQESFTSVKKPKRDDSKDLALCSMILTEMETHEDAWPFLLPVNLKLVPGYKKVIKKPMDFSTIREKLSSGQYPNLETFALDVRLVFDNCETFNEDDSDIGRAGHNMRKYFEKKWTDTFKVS
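Complex of BAZ2B and biotin-H3K14Ac (50 nM apiece) forms over 30 min at RT, then faces library compounds up to 110 uM for another 30 min; AlphaScreen beads added, 20 min dark incubation, luminescence read.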
JMJD2A Tudor inh = qHTS Assay for Inhibitors of JMJD2A-Tudor Domain | Lysine-specific demethylase 4A (Homo sapiens), O75164 | AlphaScreen JMJD2A-Tudor / H3K4me3 peptide binding | Potency, µM (series often up to 114 µM), for the others: top-dose activity change, negative = inhibition, most hits filed as inhibitors | 390,000 tested, 4.4% active | AID 504339, 2011; note: % is set by controls: 0 for no effect and ±100 for the full control effect; nearly all actives have a fitted effect of over 50% in size
Sfp inh = qHTS Assay for Inhibitors of Bacillus subtilis Sfp phosphopantetheinyl transferase (PPTase); 4'-phosphopantetheinyl transferase ffp (Bacillus subtilis), Q9F4F7; Biochemical Sfp PPTase activity, qHTS; Potency, µM, without a hit: largest response in the series, negative = inhibition, hits mostly inhibitors; 310,000 tested, 3.5% active; AID 1490, 2009;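 note: the enzyme is Sfp with the accession as filed and its product quenches rhodamine fluorescence; 0% = enzyme reaction without inhibitor and -100% = no enzyme wells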
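After 15 min at room temperature with compound, 15 nM Sfp received 5 uM rhodamine-CoA plus 12.5 uM BHQ-2-ybbR (50 mM Hepes pH 7.6, 10 mM MgCl2). Rate came from the fluorescence difference over 30 min, ex 525/em 598 nm.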
HP1b binding inh = HTS for Inhibitors of HP1-beta Chromodomain Interactions with Methylated Histone Tails; Chromobox protein homolog 1 (Homo sapiens), P83916; AlphaScreen HP1-beta / biotin-H3K9me3 peptide binding; Potency, µM (highest dose often 114 µM), for inactives: top-dose activity change, negative = inhibition, hits mostly inhibitors; 390,000 tested, 0.56% active; AID 540317, 2011; note: nearly all actives have a fitted effect of over 70% in size
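HP1-beta protein (50 nM final) preincubated 30 min at room temperature with biotinylated H3(1-18)K9me3 peptide (50 nM) in PBS pH 7.4, 0.01% Tween-20, then compound added for 30 min. AlphaScreen streptavidin donor/nickel chelate acceptor beads (10 ug/mL final), 30 min dark, luminescence read.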
G9a block = qHTS Assay for Inhibitors of Histone Lysine Methyltransferase G9a. Histone-lysine N-methyltransferase EHMT2 (Homo sapiens), Q96KQ7. G9a H3K9 monomethylation, AlphaScreen, 2 h. Potency, µM (top dose mostly 102 µM), for the others: at the highest dose activity, negative = inhibition, actives largely listed as inhibitors. 350,000 tested, 8.8% active. AID 504332, 2011; note: % is set by controls: 0 for no effect and ±100 for the full control effect; nearly all actives have a fitted effect of over 75% in size
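Quantitative HTS format: methyltransferase activity on a biotin-tagged H3K9 peptide is measured by AlphaScreen, using a rabbit anti-monomethyl-H3K9 antibody with streptavidin donor and anti-IgG acceptor beads. Final levels are 20 nM enzyme, 500 nM peptide, 20 uM SAM; 2 h RT.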
An asterisk follows results filed as active; ? = inconclusive; / = no result given; [ ] = remark or other dose. Only some compounds are listed: those with a hit (about 12% of all), similar ones and a draw of the others. Calls come from the whole dose curve; as a rule, active = well fitted curve in the direction sought with a large enough effect; inconclusive = small, poorly fitted or top-dose-only effect, or another doubt; inactive = no such curve, though single readings can be large; an effect the other way counts as inactive or inconclusive. Potency is the fitted concentration of half-maximal effect.

SMILES	TDP1 inh	BAZ2B inh	JMJD2A Tudor inh	Sfp inh	HP1b binding inh	G9a block
O=C(Nc1ccc(S(=O)(=O)N2CCCc3ccccc32)cc1)C1CCCO1 (stereo not given)	3%	4%	-25%	2%	7%	45µM*
N#CCSc1nnc2c(Cl)cc(Cl)cn12	-2%	/	-10%	11%	18%	-3%[59 µM]
COc1ccccc1C(=O)NNC(=S)NC(=O)c1sc2ccccc2c1Cl	9%	10%	-32%	13%	-24%	14%[59 µM]
O=C(O)/C=C/C(=O)NCCc1cccc(Cl)c1	5%	4%	3%	11%	74%	/
COc1ccc(C(=O)CSc2nnc(C3CCCCC3)n2N)c(OC)c1	2%	-4%	-22%	-3%	28%	-7%[12.7 µM]
Cn1nnc(NC(=S)NC(=O)c2cc(Cl)ccc2Cl)n1	6%	?	-5%	50µM*	-3%	3.5µM*
CCCn1cc(S(=O)(=O)c2ccc(OC)cc2)c(=O)c2cc(F)c(N3CCCC(C)C3)cc21 (stereo not given)	-1%	-3%	-21%	/	15%	-3%[59 µM]
COCc1c(Br)c(C)nc2sc3c(=O)[nH]nnc3c12	/	56µM*	-14%	-28%	29%	35µM*
O=C(O)C1Nc2c(C(=O)N3CCOCC3)cccc2C2C=CCC12 (stereo not given)	/	20µM*	11µM*	7.1µM*	40µM*	8.9µM*
O=c1c2c(C(F)(F)F)cc(C(F)(F)F)nc2[nH]n1-c1ccccc1	9%	?	?	-8%	-23%	7.9µM*
O=C(CSc1nnc2c3ccccc3c3ccccc3c2n1)Nc1ccccc1	6%	-5%[57.1 µM]	/	9%	/	45µM*
CCOC(=O)CSc1nc2c(c(=O)[nH]c(=O)n2C)n1Cc1ccccc1	3%	-3%	-15%	12%	18%	-13%
COc1cc(/C=C2/C(=O)ON=C2C)cc(Cl)c1O	/	56µM*	-24%	-11%	-11%	35µM*
CN1C(=O)NC(c2ccc(C(F)(F)F)cc2)C2=C1CC(C)(C)CC2=O (stereo not given)	/	7%	-4%	9%	31%	-29%
CCOc1cc(Cl)c(S(=O)(=O)NCCCN2CCOCC2)cc1Cl	-2%	1%	-9%	13%	4%	-10%[59 µM]
O=C(NCc1ccncc1)c1cccc(S(=O)(=O)N2CCc3ccccc32)c1	3%	5%	-18%	/	32%	-4%[12.7 µM]
COC(=O)c1csc(S(=O)(=O)N2CCCCC2)c1OC	0%	6%	-11%	11%	44%	7%[59 µM]
C=CCn1c(-c2cnn(-c3ccccc3)c2N)n[nH]c1=S	/	-21%	4µM*	-7%	6%	7.9µM*
Cc1cc(NS(=O)(=O)c2ccc(NC(=S)NC(=O)c3cccnc3)cc2)no1	-1%	?	32µM*	-5%	7%	45µM*
NC(=S)NN=C(c1ccc(Br)cc1)C1CC1	/	/	0.79µM*	/	?	/
CCN(CC)CCNc1nc(-c2cccs2)c(CC(=O)O)s1	/	20µM*	5.6µM*	56µM*	?	8.9µM*
CCOc1ccc(CC(=O)C2C(=O)CCCC2=O)cc1OCC	-10%	?	25µM*	?	45%	11µM*
CC1CCC(N2CC(=O)N(C3CCCC3)C(c3ccc(Cl)cc3)C2=O)CC1 (stereo not given)	10%	-1%	-8%	/	-4%	0%[59 µM]
CCCCCC(=O)Nc1cc(S(=O)(=O)N2CCOCC2)ccc1N1CCCCC1	1%	9%	5%	/	26%	50µM*
Cc1sc2nc(CSC(C)C(=O)N3CCOCC3)[nH]c(=O)c2c1C (stereo not given)	0%	-2%	-19%	10%	23%	/
SMILES	TDP1 inh	BAZ2B inh	JMJD2A Tudor inh	Sfp inh	HP1b binding inh	G9a block
CC(C)C[C@H](NC(=O)c1[nH]cnc1C(=O)N[C@@H](C)c1ccccc1)C(=O)OCc1ccccc1	-1%	3%	-35%	29%	33%	19%[12.7 µM]
CCOC(=O)N1CCc2c(sc3c2c(=O)n(-c2ccc(Cl)cc2)c(=O)n3Cc2cccc(OC)c2)C1	4%	7%	-12%	/	33%	15%[59 µM]
C/C(N)=C(/C#N)C(=O)CSc1nnc(Nc2c(C)cccc2C)s1	/	-3%	56µM*	5%	?	32µM*
N#Cc1c(N)n(-c2ccc(C(=O)O)cc2)c2nc3ccccc3nc12	2%	2%	7%	18%	39%	-5%[59 µM]
Cc1ccc(-n2c(-c3ccccc3)nsc2=NC#N)cc1	/	/	-2%[57.1 µM]	/	-2%[57 µM]	/
CN(C)c1ccc(/C=C2\C(=N)N3N=C(CC(=O)N4CCCCC4)SC3=NC2=O)cc1	-2%	?	?	-8%	7%[57 µM]	-15%
CC1CN(C(=O)Nc2ccc(C(=O)NCc3cccc(F)c3)cc2)c2ccccc2S1 (stereo not given)	3%	2%	3%	/	47%	11%[59 µM]
COc1ccc(CN(C)CC2CCCN(CCc3ccc(F)cc3)C2)cc1OC (stereo not given)	4%	-14%	-5%	13%	22%	-7%
CC(=O)NN1C(=O)/C(=C\c2ccc(O)cc2)SC1=S	4%	-34%	-17%	11%	-16%	?
CCOc1cc(N2CCOCC2)c(OCC)cc1NC(=O)CN1CCC(Cc2ccccc2)CC1	2%	32µM*	22µM*	-5%	25µM*	50µM*
O=C(NC(=S)NCCO)c1cn(-c2ccccc2)nc1-c1ccccc1	0%	-10%	-20%	-13%	41%	1%
C[n+]1cnc(-c2ccccc2)cc1-c1ccccc1	3%	-3%	22µM*	11%	?	?
Cc1ccc(NS(=O)(=O)c2cc([N+](=O)[O-])ccc2NNC(=S)Nc2cccc(Cl)c2)c(C)c1	-3%	20µM*	?	7.9µM*	?	16µM*
COC(=O)c1cc(=O)n(CCc2ccc(OC)c(OC)c2)c(=Nc2ccc(F)c(Cl)c2)s1	7%	?	?	?	-6%	25µM*
CCN(Cc1ccccc1)C(=O)CCS(=O)(=O)c1ccc2c(c1)n(C)c(=O)c(=O)n2C	/	-34%	-11%	1%	31%	12%[59 µM]
CN(c1ccccc1)S(=O)(=O)c1ccc(Cl)c(C(=O)Nc2nn[nH]n2)c1	1%	?	-18%	-12%	25%	28µM*

Bioassay records as filed in PubChem BioAssay.
